# Inconclusive results are not listed. Where a call stands in place of a potency, no number is given. The source made the active and inactive calls. The call rests on the fitted dose curve; in most records, active means well fitted curve in the direction sought with a large enough effect; inconclusive means small, poorly fitted or top-dose-only effect, or another doubt; inactive means no such curve, though single readings can be large; an effect the other way counts as inactive or inconclusive.
# Tests used:
# [1] = Quantitative High-Throughput drug screen in 47 multiple myeloma cell lines against the NCATS MIPE library collection: FR4_PLB cell viability assay (AID 1918924; further: nearly all actives have a fitted effect of over 35% in size); details: FR4_PLB myeloma cells viability, CellTiter-Glo ATP, 48 h; series mostly up to 45.8 µM
# Method in brief: (§1)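 Primary qHTS used for cherry-picking: cells at 500/well, library compounds for 48 h (37C, 5% CO2), luminescent ATP assay.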
# [2] = Quantitative High-Throughput drug screen in 47 multiple myeloma cell lines against the NCATS MIPE library collection: Delta47_JCRB cell viability assay (AID 1918925; further: nearly all actives have a fitted effect of over 45% in size; further: potency means the concentration at half of the fitted maximal effect); details: Delta47 myeloma viability, CellTiter-Glo ATP, 48 h; series mostly up to 45.8 µM
# Method in brief: (§2)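 Inhibition of cell viability is measured here. Each line was plated at 500 cells per well, treated with MIPE 4.0 drugs, kept 48 hours at 37C, then assayed for ATP content by CellTiter-Glo luminescence.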
# [3] = Quantitative High-Throughput drug screen in 47 multiple myeloma cell lines against the NCATS MIPE library collection: EJM_DSMZ cell viability assay (AID 1918926; further: nearly all actives have a fitted effect of over 30% in size); details: EJM myeloma cell viability, CellTiter-Glo ATP, 48 h; series mostly up to 45.8 µM
# Method in brief: as §2
# [4] = Quantitative High-Throughput drug screen in 47 multiple myeloma cell lines against the NCATS MIPE library collection: AMO1_DSMZ cell viability assay (AID 1918927; further: nearly all actives have a fitted effect of over 30% in size); details: AMO1 myeloma cells viability, CellTiter-Glo ATP luminescence, 48 h; series mostly up to 45.8 µM
# Method in brief: as §2
# [5] = Quantitative High-Throughput drug screen in 47 multiple myeloma cell lines against the NCATS MIPE library collection: ARP1_JJKsccF8 cell viability assay (AID 1918928; further: nearly all actives have a fitted effect of over 40% in size); details: ARP1 myeloma cells viability, CellTiter-Glo ATP, 48 h; series mostly up to 45.8 µM
# Method in brief: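 ATP readout (CellTiter-Glo), 48 h drug incubation, 37 °C/5% CO2, 500 cells per well; normalisation to DMSO (100%) and media-only (0%) controls.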
# [6] = Quantitative High-Throughput drug screen in 47 multiple myeloma cell lines against the NCATS MIPE library collection: ARD_JJKsccE7 cell viability assay (AID 1918929; further: potency means the concentration at half of the fitted maximal effect); details: ARD myeloma cell line viability, CellTiter-Glo, 48 h; series mostly up to 45.8 µM
# Method in brief: as §2
# [7] = biological target: Glutathione peroxidase 1 (Homo sapiens) (UniProt P07203); assay: Primary qHTS Assay for Inhibitors of Recombinant Selenoprotein Glutathione Peroxidase 1 (GPX1) (AID 1845191); details: recombinant GPX1, GR-coupled NADPH fluorescence, 15 min; series mostly up to 48.8 µM; further: nearly all actives have a fitted effect of over 65% in size
# Chain of Glutathione peroxidase 1 (Homo sapiens) (P07203 whole entry, looked up): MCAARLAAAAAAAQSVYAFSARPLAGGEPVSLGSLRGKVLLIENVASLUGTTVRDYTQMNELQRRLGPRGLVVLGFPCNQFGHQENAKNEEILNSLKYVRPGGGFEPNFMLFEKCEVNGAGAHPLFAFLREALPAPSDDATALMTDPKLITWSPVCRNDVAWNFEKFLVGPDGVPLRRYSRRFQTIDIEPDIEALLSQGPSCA
# Method in brief: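 10 nM GPX1 + cpd, 30 min RT; start w/ 1 mM GSH, 0.5 mM cumene hydroperoxide, 0.5 mM NADPH, 100 nM GR, 0.01% BSA; buffer 50 mM Tris-HCl pH 7.5, 2 mM EDTA, 150 mM NaCl; Fl 340/450, 0 & 15 min.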
# [8] = biological target: Phospholipid hydroperoxide glutathione peroxidase GPX4 (Homo sapiens) (UniProt P36969); assay: Primary qHTS Assay for Inhibitors of Recombinant Selenoprotein Glutathione Peroxidase 4 (GPX4) (AID 1845192); details: recombinant GPX4, GR-coupled NADPH fluorescence, 15 min; series mostly up to 50 µM; further: nearly all actives have a fitted effect of over 65% in size
# Chain of Phospholipid hydroperoxide glutathione peroxidase GPX4 (Homo sapiens) (P36969 whole entry, looked up): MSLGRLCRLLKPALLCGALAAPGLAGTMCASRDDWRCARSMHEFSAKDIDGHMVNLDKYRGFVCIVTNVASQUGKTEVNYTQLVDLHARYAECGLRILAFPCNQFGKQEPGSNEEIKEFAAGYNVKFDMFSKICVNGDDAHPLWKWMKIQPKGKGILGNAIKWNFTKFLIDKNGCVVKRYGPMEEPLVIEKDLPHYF
# Method in brief: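 NADPH consumption, followed by fluorescence at 340/450 nm between 0 and 15 min, reports GPX4 activity via coupled glutathione reductase (100 nM). Enzyme 200 nM was pre-exposed to compound 30 min; 0.5 mM cumene hydroperoxide and 1 mM GSH served as substrates.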
# [9] = Quantitative High-Throughput drug screen in 47 multiple myeloma cell lines against the NCATS MIPE library collection: Karpas620_DSMZ cell viability assay (AID 1918959); details: Karpas620 myeloma viability, CellTiter-Glo ATP luminescence, 48 h; series mostly up to 45.8 µM; further: potency means the concentration at half of the fitted maximal effect; nearly all actives have a fitted effect of over 30% in size
# Method in brief: as §1
# [10] = biological target: Luciferin 4-monooxygenase (Photinus pyralis) (UniProt P08659); assay: Primary firefly luciferase (FLuc) qHTS assay for identification of artifact compounds. (AID 1845220); details: purified firefly luciferase, luminescence, 5 min; series mostly up to 54.1 µM; further: nearly all actives have a fitted effect of over 60% in size
# Method in brief: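 FLuc 10 nM; luciferin 10 uM; ATP 10 uM; Tris-acetate pH 7.6, Mg-acetate 10 mM; 15 min RT preincubation; 5 min reaction; luminescence.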
# [11] = Primary fluorescence-based thiol-reactive (MSTI) qHTS assay for identification of artifact compounds. (AID 1845221); details: MSTI thiol-reactivity probe, 1 h; series mostly up to 53.8 µM;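 further: thiol-reactive compounds lower the probe fluorescence signal; nearly all actives have a fitted effect of over 65% in size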
# Method in brief: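 MSTI probe at 4 uM final in 2% DMSO/PBS pH 7.4; compounds, 1 h at room temperature in dark. Fluorescence Ex/Em 525/598 nm, normalised to Acetyl-MSTI and MSTI, fitted to 4-parameter Hill.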
# [12] = Primary redox qHTS assay for identification of artifact compounds. (AID 1845223); details: Amplex Red/HRP redox cycling with DTT, fluorescence; series mostly up to 53.8 µM
# Method in brief: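 Amplex Red (25 uM) and HRP (250 mU/mL) in HBSS, with compounds for 15 min, then 250 uM DTT for 30 min, room temperature, dark. Fluorescence 525/598 nm read; normalized to DMSO and 10 uM DA3003; Hill fit.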
smiles,measurement,setting,value
COc1cc2cc(c1Cl)N(C)C(=O)C[C@H](OC(=O)C(C)C)[C@]1(C)O[C@H]1[C@H](C)[C@@H]1C[C@@](O)(NC(=O)O1)[C@H](OC)C=CC=C(C)C2,Potency,[1],inactive
same,Potency,[2],inactive
same,Potency,[3],inactive
same,Potency,[4],inactive
same,Potency,[5],inactive
same,Potency,[6],inactive
COc1ccc(C(=O)c2c(C)n(CCN3CCOCC3)c3cc(I)ccc23)cc1,Potency,[7],inactive
same,Potency,[8],inactive
same,Potency,[2],16.6 µM (active)
same,Potency,[6],18.7 µM (active)
same,Potency,[9],18.7 µM (active)
CCOC(=O)c1cncn1[C@H](C)c1ccccc1,Potency,[1],inactive
same,Potency,[2],inactive
same,Potency,[3],inactive
Cc1c(N)nc([C@H](CC(N)=O)NC[C@@H](N)C(N)=O)nc1C(=O)N[C@H](C(=O)N[C@@H](C)[C@H](O)[C@@H](C)C(=O)N[C@@H](C(=O)NCCc1nc(-c2nc(C(=O)NCCC[S+](C)C)cs2)cs1)[C@@H](C)O)C(O[C@H]1O[C@H](CO)[C@H](O)[C@@H](O)[C@@H]1O[C@H]1O[C@H](CO)[C@@H](O)[C@H](OC(N)=O)[C@H]1O)c1cnc[nH]1 (some centres not stated),Potency,[1],inactive
same,Potency,[2],0.469 µM (active)
O=C(N[C@@H](COc1ccc2[nH]c(=O)[nH]c2c1)c1ccccc1)c1cccn(Cc2ccc(F)c(F)c2)c1=O,Potency,[7],inactive
same,outcome,[10],inactive
same,Potency,[11],inactive
same,outcome,[12],inactive
same,Potency,[2],20.9 µM (active)
same,Potency,[6],18.7 µM (active)

# Reference: PubChem BioAssay (NCATS)
